Hit rate of the full screen: of about 63,000 compounds, about 1,100 (1.7%) were called active. Rule as the data show it: active = cytotoxicity above about 50%; inactive = the rest. Shown is part of a subset that was picked to be rich in actives. Potency and affinity values are given separately.
Test: HPDE-C7 pancreatic duct cell viability loss – fluorescence, HTS (AID 430);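 also: cells exposed to compound for 48 hours before viability readout; 0% = vehicle and 100% = reference cytotoxic drug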
Conditions: HPDE-C7 pancreatic duct cells viability, at 10 µM, hits give high values

Row | Structure (SMILES) | cytotoxicity
1 | Cc1ccc(C)c(Cn2c(=O)n(CCCC(=O)NCc3ccco3)c(=O)c3ccccc32)c1 | 60.2% (active)
2 | O=C(NC(C(=O)c1ccccc1)n1ccc(=O)[nH]c1=O)c1ccccc1 (stereo not given) | 23.4% (inactive)
3 | CC1CCCN(S(=O)(=O)c2cc(Cl)ccc2Cl)C1 (stereo not given) | -32.2% (inactive)
4 | O=C1Cc2ccccc2N1c1ccccc1 | -6.3% (inactive)
5 | COc1ccc(C(=O)C(c2ccccc2)N2CCOCC2)cc1 (stereo not given) | -4.6% (inactive)
6 | CCOC(=O)c1sc2nc(NC(=O)C(C)(C)C)sc2c1C | 1.8% (inactive)
7 | CCc1nnc(NC2=NCCC2)s1 | -21.5% (inactive)
8 | COc1ccc(-c2n[nH]c(C)c2-c2ccc(Cl)cc2)c(O)c1OC | -29.4% (inactive)
9 | COC(=O)c1cc(COC(=O)c2cccnc2SC)oc1C | -9.4% (inactive)
10 | Cc1cc(C)n(-c2c(F)c(F)c(CN3CCOCC3)c(F)c2F)n1 | -4.7% (inactive)
11 | O=C(CN1CCCCC1)Nc1ccccc1NC(=O)CN1CCCCC1 | -13.4% (inactive)
12 | Cc1ccc(NCC(O)C(O)C(O)CO)cc1C (stereo not given) | 53.3% (active)
13 | Nc1c(C(=O)NC2CCCC2)c2nc3ccccc3nc2n1/N=C/c1cccnc1 | 62.6% (active)
14 | Cc1ccc2nc3c(cc2c1)CN(Cc1ccco1)C(=NCC1CCCO1)S3 (stereo not given) | -19.9% (inactive)
15 | O=C(c1cccn2c(=O)c3ccc(Cl)cc3nc12)N1CCN(Cc2ccc3c(c2)OCO3)CC1 | -0.1% (inactive)
16 | CCOC(=O)c1[nH]c(C)c(C(=O)NCc2ccccn2)c1C | -28.2% (inactive)
17 | CCOC(=O)C1=C(c2ccccc2)NC(SCC(=O)Nc2ccccc2C)=C(C#N)C1c1ccco1 (stereo not given) | 32.9% (inactive)
18 | COc1ccc(Cl)cc1S(=O)(=O)N1CCN(C(=O)c2cc(OC)c(OC)c(OC)c2)CC1 | -17% (inactive)
19 | Cc1cc(NC(=O)CSc2nnc3c(C)cc4cc(C)c(C)cc4n23)no1 | 6.8% (inactive)
20 | O=C(Nc1ccccc1)N(CCN1CCOCC1)Cc1ccccc1F | -7.5% (inactive)
21 | O=C(C1CC1)N1CCc2cc(Br)cc(S(=O)(=O)NCCN3CCOCC3)c21 | -14.7% (inactive)
22 | COc1cccc(C2=NOC(C(=O)NC(C)C)C2)c1 (stereo not given) | -3.9% (inactive)

Row | Structure (SMILES) | cytotoxicity
23 | COC(=O)c1ccc(C(=O)OC)nc1 | -18.5% (inactive)
24 | CCOc1cc(S(=O)(=O)NCC2OCCc3ccccc32)c(OCC)cc1-n1cnnn1 (stereo not given) | 2.3% (inactive)
25 | CCC(C(=O)NC1CCCC1)N(C(=O)Cn1nnc(-c2ccc(OC)c(OC)c2)n1)C1CCCCC1 (stereo not given) | -12.1% (inactive)
26 | CN(C)Cc1c(O)ccc2occ(C(=O)c3ccccc3)c12 | 6.4% (inactive)
27 | CC(=O)N1CCN=C1SCc1ccc(Br)cc1 | 1.6% (inactive)
28 | CCn1ncc(C2=NOC(C(=O)NCCc3ccccc3)C2)c1C (stereo not given) | -13.2% (inactive)
29 | COc1ccc(S(=O)(=O)N2CCN(c3ncnc4c(-c5ccccc5)nsc34)CC2)cc1 | 5.6% (inactive)
30 | CC(=O)Nc1ccc(S(=O)(=O)N2CCC(c3nc4ccccc4[nH]3)CC2)cc1 | 6.7% (inactive)
31 | CC(=O)Nc1ccc(S(=O)(=O)N2CCN(c3cccc(C)c3C)CC2)cc1 | 54.3% (active)
32 | CCSc1ncnc2c(C#N)c3n(c12)CCCCC3 | -13.6% (inactive)
33 | N[C@@H](Cc1ccc(O)c(I)c1)C(=O)O | -10.4% (inactive)
34 | O=C(CSc1nc2cc(Cl)ccc2s1)N1CCN(C(=O)c2ccco2)CC1 | -2.2% (inactive)
35 | c1ccc(-c2csc(Nc3cccnc3)n2)nc1 | 3.7% (inactive)
36 | Cc1cc(NC(=O)C2CCCN(S(=O)(=O)c3c(C)noc3C)C2)no1 (stereo not given) | 9.5% (inactive)
37 | O=S(=O)(c1ccc(Oc2ccc(S(=O)(=O)N3CCOCC3)cc2)cc1)N1CCOCC1 | -11.9% (inactive)
38 | CCN(Cc1ccccc1)S(=O)(=O)c1ccc(C(=O)Nc2nnc(-c3ccccc3OC)o2)cc1 | 35.6% (inactive)
39 | CCOC(=O)COc1cccc2c(=O)n(CC(=O)N3CCc4ccccc43)ccc12 | -7.9% (inactive)
40 | COC(=O)c1ccc(COC(=O)c2ccc(-n3cnnn3)cc2)o1 | -1.9% (inactive)
41 | COc1ccc(-c2nc(N)ncc2Oc2ccccc2Br)c(O)c1 | -2.2% (inactive)
42 | CC(C)Cc1nc(N2CCCCC2)c(C#N)c2c1CCC2 | 11.9% (inactive)
43 | CCOc1cccc(C(=O)Nc2nnc(-c3ccco3)s2)c1 | 2.3% (inactive)
44 | COc1ccc(C2=NOC(C(=O)NCC(C)C)C2)cc1 (stereo not given) | -14.9% (inactive)

Row | Structure (SMILES) | cytotoxicity
45 | Cc1ccc(N2CCN(CCc3nc4cc(NS(C)(=O)=O)ccc4n3C)CC2)cc1 | -22.1% (inactive)
46 | O=C(c1ccccc1)N1CCCOC1c1ccccc1 (stereo not given) | 2.4% (inactive)
47 | CS(=O)(=O)Nc1ccccc1C(=O)Nc1cccc(Cl)c1 | 5.3% (inactive)
48 | O=C(Cn1nnc(-c2cccc(C(F)(F)F)c2)n1)NC1CCCC1 | 8.5% (inactive)
49 | O=C(Cn1cnc2ccccc2c1=O)OCC(=O)c1ccc2c(c1)OCCO2 | 3% (inactive)
50 | COc1ccccc1NC(=O)CN1CCC(n2nnc3cc(F)ccc32)CC1 | -8.8% (inactive)
51 | O=C(CSc1nc2cc(Cl)ccc2s1)NC(=O)NCc1ccco1 | -4.7% (inactive)
52 | O=S(=O)(NCc1ccco1)c1cccc2cccnc12 | 15.9% (inactive)
53 | CCSC1=C(C#N)C2(CCCC2)C(C#N)=C(N)N1 | -1.6% (inactive)
54 | CCN(CC)C(=O)CSc1nc(C)cc(-c2cccs2)c1C#N | 9.8% (inactive)
55 | Fc1cccc(Cl)c1CSc1nnnn1-c1ccc2c(c1)OCO2 | 53.7% (active)
56 | O=S1(=O)Nc2c(ccc3cccnc23)-c2ccccc21 | 90.9% (active)
57 | Cc1c(C(=O)Nc2ccccc2Cl)oc2ccc(S(=O)(=O)N3CCC4(CC3)OCCO4)cc12 | 22.3% (inactive)
58 | O=C(C1=C(O)C(=O)N(CCN2CCOCC2)C1c1cccs1)c1cc2ccccc2o1 (stereo not given) | -34.2% (inactive)
59 | CCCC(=O)N1CCN(c2ccc(NC(=O)c3cc4ccccc4o3)cc2)CC1 | -13.7% (inactive)
60 | Nc1nc2nccc(-c3ccc(Cl)cc3)n2n1 | 3.6% (inactive)
61 | CSCc1nnc(NC(=O)c2ccc(S(=O)(=O)N(CC(C)C)CC(C)C)cc2)o1 | 62.4% (active)
62 | CSc1ccc(/C=N/n2nnnc2N)cc1 | -10.4% (inactive)
63 | c1ccc2oc(SCc3nc4ccccc4s3)nc2c1 | 8.6% (inactive)
64 | O=c1[nH]nc(Sc2ncnc3sccc23)n1CCc1ccccc1 | 51.5% (active)
65 | CCOCCSC1=C(C#N)C(c2cccs2)C(C(C)=O)=C(C)N1 (stereo not given) | 4.5% (inactive)

— PubChem BioAssay AID430 (Sanford-Burnham Center for Chemical Genomics, 2006)
